# Laboratory results reported in paper PMC7862700, “An all-to-all approach to the identification of sequence-specific readers for epigenetic DNA modifications on cytosine”.
# Legend:
# Assay in all cases: DAPPL (digital affinity profiling via proximity ligation, sequencing); 10 mM Tris-HCl pH 7.5, 50 mM NaCl, 1 mM DTT, 4% glycerol, room temperature, 30 min; GST-TFs on glutathione beads, 16-mer random dsDNA library, 0.1% formaldehyde crosslink after washing; high values mean tight binding
# [1] = target: T1, FEV (Homo sapiens, UniProt Q99581 1-238); conditions: protein: recombinant; tags: N-terminal GST; dsDNA, one strand shown
# T1 sequence: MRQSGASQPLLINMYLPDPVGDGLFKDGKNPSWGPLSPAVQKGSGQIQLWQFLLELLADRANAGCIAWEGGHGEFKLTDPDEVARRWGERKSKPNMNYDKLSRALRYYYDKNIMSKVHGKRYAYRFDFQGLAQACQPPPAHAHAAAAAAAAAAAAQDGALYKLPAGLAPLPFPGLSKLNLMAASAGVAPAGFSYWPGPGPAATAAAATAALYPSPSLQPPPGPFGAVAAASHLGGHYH
# In short: (§1)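 Human transcription factors carrying a GST fusion were produced in yeast, bound to glutathione beads, tagged with DNA barcodes and pooled together with a tag-only sample. Each pool was held with 200 nmole of a random double-stranded 16-mer DNA library in Tris/NaCl/DTT/glycerol buffer for 30 min at room temperature, then washed, crosslinked in 0.1% formaldehyde, proximity-ligated with BsaI/T4 ligase (1 h, 37 °C), PCR-amplified and sequenced on an Illumina NextSeq500. Binding signal is the read frequency of each hexamer for a given factor divided by its frequency in the tag-only sample.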
# [2] = target: ETV5 (Homo sapiens, UniProt P41161 1-510); conditions: protein: recombinant; tags: N-terminal GST; dsDNA, one strand shown
# Chain of ETV5 (P41161 whole entry): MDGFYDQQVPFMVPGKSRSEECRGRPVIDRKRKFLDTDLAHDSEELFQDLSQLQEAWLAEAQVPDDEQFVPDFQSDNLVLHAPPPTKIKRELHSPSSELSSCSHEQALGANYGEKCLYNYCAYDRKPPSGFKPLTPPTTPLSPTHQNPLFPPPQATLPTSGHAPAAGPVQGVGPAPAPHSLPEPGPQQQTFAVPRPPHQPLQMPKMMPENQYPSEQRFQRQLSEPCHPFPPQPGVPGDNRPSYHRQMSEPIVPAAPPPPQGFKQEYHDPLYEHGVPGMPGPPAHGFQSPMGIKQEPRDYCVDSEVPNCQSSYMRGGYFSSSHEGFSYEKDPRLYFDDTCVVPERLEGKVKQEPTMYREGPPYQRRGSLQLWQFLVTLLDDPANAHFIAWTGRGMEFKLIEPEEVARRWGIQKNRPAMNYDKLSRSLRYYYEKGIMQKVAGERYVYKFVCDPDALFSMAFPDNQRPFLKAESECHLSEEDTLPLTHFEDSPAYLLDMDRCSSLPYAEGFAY
# In short: as §1
# [3] = target: HSF1 (Homo sapiens, UniProt Q00613 1-529); conditions: protein: recombinant; tags: N-terminal GST; chain copies: 3; dsDNA, one strand shown
# Chain of HSF1 (Q00613 whole entry): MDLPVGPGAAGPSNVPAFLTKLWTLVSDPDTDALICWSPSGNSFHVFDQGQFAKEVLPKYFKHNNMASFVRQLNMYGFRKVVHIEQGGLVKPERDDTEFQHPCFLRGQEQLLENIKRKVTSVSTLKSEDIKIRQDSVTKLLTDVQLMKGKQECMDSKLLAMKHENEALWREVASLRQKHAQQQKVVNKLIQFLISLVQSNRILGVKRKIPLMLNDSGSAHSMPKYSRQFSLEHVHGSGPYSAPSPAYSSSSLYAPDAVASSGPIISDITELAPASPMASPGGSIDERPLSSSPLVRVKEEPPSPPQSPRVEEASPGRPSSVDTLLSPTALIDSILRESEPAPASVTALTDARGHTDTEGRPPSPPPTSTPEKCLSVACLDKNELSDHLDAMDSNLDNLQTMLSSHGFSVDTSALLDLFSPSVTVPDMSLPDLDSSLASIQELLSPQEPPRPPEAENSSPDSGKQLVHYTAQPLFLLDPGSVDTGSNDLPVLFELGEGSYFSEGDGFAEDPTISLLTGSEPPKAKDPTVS
# In short: as §1
# [4] = target: T2, SPIC (Homo sapiens, UniProt Q8N5J4 1-248); conditions: protein: recombinant; tags: N-terminal GST; dsDNA, one strand shown
# T2 sequence: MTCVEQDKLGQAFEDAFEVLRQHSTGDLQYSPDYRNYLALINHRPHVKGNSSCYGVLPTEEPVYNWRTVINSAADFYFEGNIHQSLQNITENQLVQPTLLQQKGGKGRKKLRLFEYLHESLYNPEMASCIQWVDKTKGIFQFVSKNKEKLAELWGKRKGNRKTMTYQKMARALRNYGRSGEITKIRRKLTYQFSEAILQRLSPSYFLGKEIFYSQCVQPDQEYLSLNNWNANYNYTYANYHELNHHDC
# In short: as §1
# [5] = target: ELF4 (Homo sapiens, UniProt Q99607 1-663); conditions: protein: recombinant; tags: N-terminal GST; dsDNA, one strand shown
# Chain of ELF4 (Q99607 whole entry): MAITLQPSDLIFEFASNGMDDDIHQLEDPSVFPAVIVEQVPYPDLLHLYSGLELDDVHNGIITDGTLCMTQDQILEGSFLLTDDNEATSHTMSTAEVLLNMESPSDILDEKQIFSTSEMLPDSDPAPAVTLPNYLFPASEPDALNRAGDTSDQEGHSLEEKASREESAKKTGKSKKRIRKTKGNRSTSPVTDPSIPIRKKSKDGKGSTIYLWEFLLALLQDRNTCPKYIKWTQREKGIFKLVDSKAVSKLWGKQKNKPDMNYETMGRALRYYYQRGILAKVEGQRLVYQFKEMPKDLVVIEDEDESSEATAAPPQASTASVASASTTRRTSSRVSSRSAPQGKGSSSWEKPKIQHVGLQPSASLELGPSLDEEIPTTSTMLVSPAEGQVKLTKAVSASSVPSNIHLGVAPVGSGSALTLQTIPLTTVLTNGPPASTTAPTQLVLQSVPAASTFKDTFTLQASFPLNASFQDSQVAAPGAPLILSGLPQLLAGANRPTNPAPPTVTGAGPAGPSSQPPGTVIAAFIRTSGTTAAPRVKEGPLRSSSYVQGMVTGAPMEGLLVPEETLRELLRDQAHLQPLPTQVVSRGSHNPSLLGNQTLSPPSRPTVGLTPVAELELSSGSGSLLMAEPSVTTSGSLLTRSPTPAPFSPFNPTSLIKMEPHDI
# In short: as §1
# [6] = target: T3, ELK4 (Homo sapiens, UniProt P28324-2 1-405); conditions: protein: recombinant; tags: N-terminal GST; dsDNA, one strand shown
# T3 sequence: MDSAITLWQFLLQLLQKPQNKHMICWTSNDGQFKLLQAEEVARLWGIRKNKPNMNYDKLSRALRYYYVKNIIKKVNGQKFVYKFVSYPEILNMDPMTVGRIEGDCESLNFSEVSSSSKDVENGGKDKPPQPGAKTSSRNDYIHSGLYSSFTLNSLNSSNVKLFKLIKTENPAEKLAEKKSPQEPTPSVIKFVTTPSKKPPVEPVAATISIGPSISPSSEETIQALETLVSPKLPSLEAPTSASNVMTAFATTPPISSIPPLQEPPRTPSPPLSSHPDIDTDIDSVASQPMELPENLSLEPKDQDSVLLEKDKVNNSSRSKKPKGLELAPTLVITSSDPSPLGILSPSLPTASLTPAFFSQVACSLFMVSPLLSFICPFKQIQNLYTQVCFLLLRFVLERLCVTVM
# In short: as §1
# [7] = target: T4, ETV2 (Homo sapiens, UniProt O00321 1-342); conditions: protein: recombinant; tags: N-terminal GST; dsDNA, one strand shown
# T4 sequence: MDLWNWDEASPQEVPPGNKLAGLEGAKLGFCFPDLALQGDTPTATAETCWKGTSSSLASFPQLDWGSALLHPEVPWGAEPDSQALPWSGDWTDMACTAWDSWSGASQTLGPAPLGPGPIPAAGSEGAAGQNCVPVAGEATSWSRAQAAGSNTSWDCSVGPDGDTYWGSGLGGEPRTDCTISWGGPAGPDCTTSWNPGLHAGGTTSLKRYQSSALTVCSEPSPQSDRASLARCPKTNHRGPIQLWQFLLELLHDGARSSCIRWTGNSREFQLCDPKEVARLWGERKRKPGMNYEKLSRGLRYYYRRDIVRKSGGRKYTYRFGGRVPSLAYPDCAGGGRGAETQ
# In short: as §1
# [8] = target: T5, ELF3 (Homo sapiens, UniProt P78545 1-371); conditions: protein: recombinant; tags: N-terminal GST; dsDNA, one strand shown
# T5 sequence: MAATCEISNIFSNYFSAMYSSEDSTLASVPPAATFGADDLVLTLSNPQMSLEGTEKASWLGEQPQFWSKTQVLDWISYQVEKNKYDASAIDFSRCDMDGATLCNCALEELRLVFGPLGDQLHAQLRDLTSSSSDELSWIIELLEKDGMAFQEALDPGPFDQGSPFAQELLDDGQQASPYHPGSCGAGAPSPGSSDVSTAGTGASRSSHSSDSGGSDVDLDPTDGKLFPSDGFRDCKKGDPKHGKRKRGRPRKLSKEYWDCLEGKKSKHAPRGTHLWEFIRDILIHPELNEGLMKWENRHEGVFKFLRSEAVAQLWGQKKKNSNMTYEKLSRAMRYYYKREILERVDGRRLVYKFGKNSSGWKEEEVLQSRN
# In short: as §1
# [9] = target: CRX (Homo sapiens, UniProt O43186 1-299); conditions: protein: recombinant; tags: N-terminal GST; dsDNA, one strand shown
# Chain of CRX (O43186 whole entry): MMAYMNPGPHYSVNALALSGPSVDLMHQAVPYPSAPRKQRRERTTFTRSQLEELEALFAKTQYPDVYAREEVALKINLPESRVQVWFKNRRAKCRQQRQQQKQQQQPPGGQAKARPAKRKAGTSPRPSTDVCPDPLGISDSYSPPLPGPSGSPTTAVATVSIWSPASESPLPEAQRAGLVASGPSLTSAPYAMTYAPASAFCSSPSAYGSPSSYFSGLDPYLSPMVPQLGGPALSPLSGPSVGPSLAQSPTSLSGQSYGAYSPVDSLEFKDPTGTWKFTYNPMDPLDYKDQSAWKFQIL
# In short: as §1
# [10] = target: ETV1 (Homo sapiens, UniProt P50549 1-477); conditions: protein: recombinant; tags: N-terminal GST; dsDNA, one strand shown
# Chain of ETV1 (P50549 whole entry): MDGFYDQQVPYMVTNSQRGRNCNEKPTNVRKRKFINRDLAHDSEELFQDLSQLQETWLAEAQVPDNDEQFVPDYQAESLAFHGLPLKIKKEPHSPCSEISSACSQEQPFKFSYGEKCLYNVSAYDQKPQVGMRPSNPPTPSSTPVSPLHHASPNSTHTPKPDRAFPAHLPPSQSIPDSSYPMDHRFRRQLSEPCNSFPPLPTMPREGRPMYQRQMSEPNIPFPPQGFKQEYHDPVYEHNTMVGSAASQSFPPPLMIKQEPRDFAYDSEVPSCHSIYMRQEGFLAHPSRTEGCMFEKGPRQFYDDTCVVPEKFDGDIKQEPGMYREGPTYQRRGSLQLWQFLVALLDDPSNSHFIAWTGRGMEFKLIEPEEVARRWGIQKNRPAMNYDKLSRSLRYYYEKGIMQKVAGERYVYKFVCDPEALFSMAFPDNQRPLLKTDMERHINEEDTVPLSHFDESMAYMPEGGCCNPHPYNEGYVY
# In short: as §1
# [11] = target: T6, ERF (Homo sapiens, UniProt P50548 1-548); conditions: protein: recombinant; tags: N-terminal GST; dsDNA, one strand shown
# T6 sequence: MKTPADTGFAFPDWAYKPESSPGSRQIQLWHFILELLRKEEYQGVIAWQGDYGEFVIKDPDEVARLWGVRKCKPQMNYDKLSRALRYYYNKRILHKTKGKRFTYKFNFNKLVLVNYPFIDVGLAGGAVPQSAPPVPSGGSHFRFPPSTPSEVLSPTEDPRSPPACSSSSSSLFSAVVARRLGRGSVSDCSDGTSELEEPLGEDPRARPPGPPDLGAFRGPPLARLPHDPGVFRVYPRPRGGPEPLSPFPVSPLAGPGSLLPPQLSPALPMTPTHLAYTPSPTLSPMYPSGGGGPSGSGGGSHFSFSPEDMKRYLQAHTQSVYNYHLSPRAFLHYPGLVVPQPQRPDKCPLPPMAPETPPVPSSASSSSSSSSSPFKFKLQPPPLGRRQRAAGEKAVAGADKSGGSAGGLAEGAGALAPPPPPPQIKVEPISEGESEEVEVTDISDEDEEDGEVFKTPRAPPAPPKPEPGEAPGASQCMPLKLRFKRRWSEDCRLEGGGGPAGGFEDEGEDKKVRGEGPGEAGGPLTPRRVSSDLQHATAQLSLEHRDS
# In short: as §1
# [12] = target: T7, ETV3L (Homo sapiens, UniProt Q6ZN32 1-361); conditions: protein: recombinant; tags: N-terminal GST; dsDNA, one strand shown
# T7 sequence: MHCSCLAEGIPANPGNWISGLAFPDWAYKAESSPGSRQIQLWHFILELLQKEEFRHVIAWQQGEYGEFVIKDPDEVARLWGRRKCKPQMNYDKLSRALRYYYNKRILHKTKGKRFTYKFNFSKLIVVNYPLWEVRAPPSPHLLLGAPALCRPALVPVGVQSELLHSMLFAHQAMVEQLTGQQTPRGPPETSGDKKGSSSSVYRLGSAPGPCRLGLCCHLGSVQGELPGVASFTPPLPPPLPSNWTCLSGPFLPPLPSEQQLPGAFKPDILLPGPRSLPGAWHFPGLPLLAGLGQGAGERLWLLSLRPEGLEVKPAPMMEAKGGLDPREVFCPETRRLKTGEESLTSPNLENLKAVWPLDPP
# In short: as §1
# [13] = target: T8, ETS2 (Homo sapiens, UniProt P15036 1-469); conditions: protein: recombinant; tags: N-terminal GST; dsDNA, one strand shown
# T8 sequence: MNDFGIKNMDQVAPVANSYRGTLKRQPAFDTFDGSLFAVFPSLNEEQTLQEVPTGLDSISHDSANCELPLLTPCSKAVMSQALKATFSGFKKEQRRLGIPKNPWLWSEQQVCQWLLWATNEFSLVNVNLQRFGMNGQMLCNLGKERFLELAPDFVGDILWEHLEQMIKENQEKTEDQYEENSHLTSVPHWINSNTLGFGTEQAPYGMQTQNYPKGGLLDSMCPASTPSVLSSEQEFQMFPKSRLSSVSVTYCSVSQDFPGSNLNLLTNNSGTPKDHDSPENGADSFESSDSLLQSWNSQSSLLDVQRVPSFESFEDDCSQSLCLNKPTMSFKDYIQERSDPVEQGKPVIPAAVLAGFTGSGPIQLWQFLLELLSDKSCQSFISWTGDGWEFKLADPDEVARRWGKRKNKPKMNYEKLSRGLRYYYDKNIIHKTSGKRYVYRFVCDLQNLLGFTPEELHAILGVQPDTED
# In short: as §1
# [14] = target: T9, SPDEF (Homo sapiens, UniProt O95238 1-335); conditions: protein: recombinant; tags: N-terminal GST; dsDNA, one strand shown
# T9 sequence: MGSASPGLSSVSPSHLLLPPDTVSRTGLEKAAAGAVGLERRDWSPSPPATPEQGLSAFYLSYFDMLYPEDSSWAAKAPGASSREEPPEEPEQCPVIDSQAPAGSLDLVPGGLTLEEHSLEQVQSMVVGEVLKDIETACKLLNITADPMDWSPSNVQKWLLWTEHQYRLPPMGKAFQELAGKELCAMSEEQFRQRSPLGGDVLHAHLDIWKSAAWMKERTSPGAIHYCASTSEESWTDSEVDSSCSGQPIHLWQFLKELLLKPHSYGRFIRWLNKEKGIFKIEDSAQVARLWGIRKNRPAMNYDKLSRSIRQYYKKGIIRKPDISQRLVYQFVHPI
# In short: as §1
# [15] = target: T10, ETV7 (Homo sapiens, UniProt Q9Y603 1-341); conditions: protein: recombinant; tags: N-terminal GST; dsDNA, one strand shown
# T10 sequence: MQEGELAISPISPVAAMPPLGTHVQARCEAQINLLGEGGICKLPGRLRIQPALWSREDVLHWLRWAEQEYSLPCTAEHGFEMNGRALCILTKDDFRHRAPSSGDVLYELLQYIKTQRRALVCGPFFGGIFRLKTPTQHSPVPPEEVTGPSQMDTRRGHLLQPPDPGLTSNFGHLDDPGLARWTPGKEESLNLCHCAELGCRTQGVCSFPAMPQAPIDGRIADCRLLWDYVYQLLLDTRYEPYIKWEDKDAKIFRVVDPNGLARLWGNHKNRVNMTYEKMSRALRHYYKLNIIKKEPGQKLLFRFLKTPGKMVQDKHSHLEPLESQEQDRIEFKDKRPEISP
# In short: as §1
# [16] = target: T11, ELF5 (Homo sapiens, UniProt Q9UKW6-2 1-255); conditions: protein: recombinant; tags: N-terminal GST; dsDNA, one strand shown
# T11 sequence: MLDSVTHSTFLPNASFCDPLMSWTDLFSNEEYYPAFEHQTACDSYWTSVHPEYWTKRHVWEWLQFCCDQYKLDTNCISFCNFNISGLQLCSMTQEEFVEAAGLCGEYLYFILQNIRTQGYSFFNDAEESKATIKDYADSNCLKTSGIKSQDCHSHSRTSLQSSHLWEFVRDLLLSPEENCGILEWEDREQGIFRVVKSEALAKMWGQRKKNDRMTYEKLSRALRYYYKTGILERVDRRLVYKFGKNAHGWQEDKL
# In short: as §1
# [17] = target: T12, ETV3 (Homo sapiens, UniProt P41162-2 1-143); conditions: protein: recombinant; tags: N-terminal GST; dsDNA, one strand shown
# T12 sequence: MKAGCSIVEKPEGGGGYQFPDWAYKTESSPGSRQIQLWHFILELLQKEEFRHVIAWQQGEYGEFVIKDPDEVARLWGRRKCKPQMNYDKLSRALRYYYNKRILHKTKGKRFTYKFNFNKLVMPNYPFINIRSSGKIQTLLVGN
# In short: as §1
# [18] = target: ETV6 (Homo sapiens, UniProt P41212 1-452); conditions: protein: recombinant; tags: N-terminal GST; dsDNA, one strand shown
# Chain of ETV6 (P41212 whole entry): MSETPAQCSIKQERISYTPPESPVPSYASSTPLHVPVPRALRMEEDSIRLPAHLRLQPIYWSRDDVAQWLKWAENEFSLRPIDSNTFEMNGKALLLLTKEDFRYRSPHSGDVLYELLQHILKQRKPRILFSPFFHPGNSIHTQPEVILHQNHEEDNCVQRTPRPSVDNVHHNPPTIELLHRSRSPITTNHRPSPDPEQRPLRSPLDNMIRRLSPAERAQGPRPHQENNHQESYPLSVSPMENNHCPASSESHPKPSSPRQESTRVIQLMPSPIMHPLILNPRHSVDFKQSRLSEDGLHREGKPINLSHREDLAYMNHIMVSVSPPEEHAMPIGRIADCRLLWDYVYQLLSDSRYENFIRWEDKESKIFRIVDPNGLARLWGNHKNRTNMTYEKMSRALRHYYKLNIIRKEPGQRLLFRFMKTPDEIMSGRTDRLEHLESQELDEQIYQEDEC
# In short: as §1
sequence,measurement,setting,value
CGCTTC,binding signal,[1],"2.28 fold enrichment (6-mer frequency, TF over GST control)"
same,binding signal,[2],"2.34 fold enrichment (6-mer frequency, TF over GST control)"
same,binding signal,[3],"1.26 fold enrichment (6-mer frequency, TF over GST control)"
same,binding signal,[4],"1.77 fold enrichment (6-mer frequency, TF over GST control)"
same,binding signal,[5],"2.02 fold enrichment (6-mer frequency, TF over GST control)"
same,binding signal,[6],"1.77 fold enrichment (6-mer frequency, TF over GST control)"
same,binding signal,[7],"1.68 fold enrichment (6-mer frequency, TF over GST control)"
same,binding signal,[8],"1.93 fold enrichment (6-mer frequency, TF over GST control)"
same,binding signal,[9],"1.05 fold enrichment (6-mer frequency, TF over GST control)"
same,binding signal,[10],"2.03 fold enrichment (6-mer frequency, TF over GST control)"
same,binding signal,[11],"2.11 fold enrichment (6-mer frequency, TF over GST control)"
same,binding signal,[12],"2.03 fold enrichment (6-mer frequency, TF over GST control)"
same,binding signal,[13],"2.07 fold enrichment (6-mer frequency, TF over GST control)"
same,binding signal,[14],"2 fold enrichment (6-mer frequency, TF over GST control)"
same,binding signal,[15],"1.9 fold enrichment (6-mer frequency, TF over GST control)"
same,binding signal,[16],"2.14 fold enrichment (6-mer frequency, TF over GST control)"
same,binding signal,[17],"2.09 fold enrichment (6-mer frequency, TF over GST control)"
same,binding signal,[18],"2.35 fold enrichment (6-mer frequency, TF over GST control)"
